Molecules are shown by their SMILES. Calls of active or inactive are those of the source. Unless noted, the rule behind the calls is not given here.

Assay [1] in a line: resazurin metabolic signal in HepG2 cells – cell-based, resazurin fluorescence, 24 h, PK04 Diversity Set, profiling panel (AID 1172). Note: test concentration not given here. The conditions noted are these: HepG2 viability, higher = more signal.
Assay [2] is described as follows: budding yeast growth changes without added modifier – OD600, strain BY4716, 24 h, basal condition, primary screen (AID 1173). To be noted: S. cerevisiae BY4716 growth, OD600, 24 h; higher = more signal, called active from +8 up or from −8 down.
Assay [3] is described as follows: viability profiling in MM1S myeloma cells – cell-based, resazurin fluorescence, basal, 24 h, PK04 Diversity Set, profiling panel (AID 1174).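 Note: MM1S multiple myeloma cell line; test concentration not given here.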 To be noted: higher = more signal, called active from +8 up or from −8 down. (In general: Resazurin is reduced to fluorescent resorufin, in cell work by metabolically active cells.)
Assay [4] addresses Dihydroorotate dehydrogenase (quinone), mitochondrial (Plasmodium falciparum (isolate 3D7)) (UniProt Q08210). Briefly: inhibition of P. falciparum DHODH – biochemical, C-terminal His tag, absorbance 600 nm, primary screen (AID 1175).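 Note: recombinant parasite enzyme with a five histidine tag at its C terminus; test concentration not given here.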 To be noted: PfDHODH enzyme, DCIP absorbance 600 nm; higher = more signal, called active from +8 up or from −8 down.
Assay [5] in a line: inhibition of PAO1 biofilm formation – strain PAO1, LB-PBS medium, absorbance 600 nm, primary screen (AID 1176). Note: test concentration not given here. To be noted: P. aeruginosa PAO1 growth/biofilm, A600, 12 h; higher = more signal.
The nature of assay [6]: growth modulation of vineyard yeast isolate – strain RM11-1a, OD600, basal, 24 h, primary screen (AID 1177).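 Note: cultures grown under basal conditions with no added stressor; test concentration not given here.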 To be noted: S. cerevisiae RM11-1a growth, OD600, 24 h; higher = more signal, called active from +8 up or from −8 down.
Assay [7] is described as follows: growth of efflux-deficient E. coli DRC39 – strain DRC39, OD650, 24 h, E. coli filamentation inducers, primary screen (AID 1178).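 Note: growth measured as culture turbidity by optical density at 650 nm; test concentration not given here.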 To be noted: E. coli DRC39 acrAB, higher = more signal, called active from +8 up or from −8 down.
Assay [8] can be described thus: growth of efflux-deficient E. coli DRC39 – strain DRC39, OD650, 48 h, E. coli filamentation inducers, primary screen (AID 1179).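 Note: screen aims at cell division blockers that make cells filament.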 To be noted: E. coli DRC39 delta-acrAB growth, higher = more signal, called active from +8 up or from −8 down.
The nature of assay [9]: viability profiling in RPMI8226 myeloma cells – cell-based, resazurin fluorescence, basal, 24 h, PK04 Diversity Set, profiling panel (AID 1180).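 Note: RPMI8826 multiple myeloma cell line at 5000 cells per well; test concentration not given here.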 To be noted: higher = more signal.
The target of assay [10] is E3 ubiquitin-protein ligase XIAP (Homo sapiens) (UniProt P98170). In words: small molecules binding XIAP protein – biophysical, small-molecule microarray, fluorescence 635 nm, primary screen (AID 1181).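 Note: score merges 667 nm emission and signal to noise over triplicate slides.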 The conditions noted are these: higher = more signal.
E3 ubiquitin-protein ligase XIAP (Homo sapiens), sequence (P98170 whole entry, looked up): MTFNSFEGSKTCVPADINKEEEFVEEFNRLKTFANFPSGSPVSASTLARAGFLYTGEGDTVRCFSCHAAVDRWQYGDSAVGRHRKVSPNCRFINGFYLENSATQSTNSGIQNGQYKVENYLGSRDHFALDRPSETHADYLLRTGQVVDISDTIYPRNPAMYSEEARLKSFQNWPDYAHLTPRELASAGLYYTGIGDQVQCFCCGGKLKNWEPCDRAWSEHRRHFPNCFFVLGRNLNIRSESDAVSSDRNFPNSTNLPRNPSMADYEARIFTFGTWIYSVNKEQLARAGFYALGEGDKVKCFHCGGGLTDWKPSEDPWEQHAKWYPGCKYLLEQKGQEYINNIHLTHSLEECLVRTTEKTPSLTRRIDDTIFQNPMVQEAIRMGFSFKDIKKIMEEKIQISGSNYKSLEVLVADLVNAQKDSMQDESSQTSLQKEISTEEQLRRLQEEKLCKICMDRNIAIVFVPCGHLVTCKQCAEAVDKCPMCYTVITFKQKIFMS

Dihydroorotate dehydrogenase (quinone), mitochondrial (Plasmodium falciparum (isolate 3D7)), sequence (Q08210 whole entry, looked up): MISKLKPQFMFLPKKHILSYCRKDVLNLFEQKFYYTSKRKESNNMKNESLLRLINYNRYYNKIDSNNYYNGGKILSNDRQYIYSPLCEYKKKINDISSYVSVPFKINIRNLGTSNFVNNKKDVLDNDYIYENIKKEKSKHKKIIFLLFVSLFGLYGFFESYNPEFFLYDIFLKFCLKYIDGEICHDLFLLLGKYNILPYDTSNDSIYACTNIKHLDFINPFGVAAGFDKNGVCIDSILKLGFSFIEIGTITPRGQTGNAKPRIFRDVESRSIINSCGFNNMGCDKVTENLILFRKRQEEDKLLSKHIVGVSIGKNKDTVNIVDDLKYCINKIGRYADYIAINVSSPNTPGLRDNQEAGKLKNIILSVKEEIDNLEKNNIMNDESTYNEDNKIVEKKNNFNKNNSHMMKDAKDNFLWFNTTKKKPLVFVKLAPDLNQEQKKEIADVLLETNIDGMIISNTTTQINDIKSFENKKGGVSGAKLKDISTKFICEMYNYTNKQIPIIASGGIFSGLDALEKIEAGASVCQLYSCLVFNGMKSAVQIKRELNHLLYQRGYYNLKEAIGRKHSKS

On to `O=C1C2C=CC(C(O)c3ccc(Br)cc3)N(Nc3ccccc3)C2C(=O)N1c1ccccc1` (stereo not given), for which the z-score is -0.69 in [1]; -3.48 (inactive) in assay [2]; -1.95 (inactive) in [3]; 1.22 (inactive) in [5]; 0.501 (inactive) in assay [6]; -0.387 (inactive) in assay [7]. Also, the figures for the z-score in assay [8] and in assay [9] were -0.604 (inactive) and -1.48, respectively. Further, the composite z-score in assay [4] is 1.02 (inactive); in [10], 0.184.
For the compound `O=C1C[C@@](C(=O)O)(c2ccc([N+](=O)[O-])cc2)[C@@H](c2ccc(CO)cc2)N1CC12CC3CC(CC(C3)C1)C2`, the z-score in [1] is -0.246; in assay [2] it was -0.418 (inactive); in assay [3] it was -0.646 (inactive); in [5], 0.692 (inactive); in [6] it was 1.08 (inactive); in [7], 0.667 (inactive). For the same compound, the z-score in assay [8] is 0.507 (inactive); in assay [9] it was -0.474. Moreover, the results for the composite z-score in [4] and in [10] were -3.13 (inactive) and -0.234, respectively.
Take `COC(=O)[C@@]1(Cc2ccc(OC)cc2)[C@H]2c3cc(C(=O)N4CCCC4)n(CCF)c3C[C@H]2CN1C(=O)c1ccccc1`: the z-score in assay [1] was -0.952; in assay [2] it was 1.1 (inactive); in assay [3], -2.21 (inactive); in [5], 1.06 (inactive); in [6], 0.977 (inactive); in [7], -1.52 (inactive). For the same compound, the z-score in assay [8] is -1.09 (inactive); in assay [9] it was -1.72. The results for the composite z-score in assay [4] and in [10] were 0.0648 (inactive) and -0.0471, respectively.
`Cc1ccc(-c2cccc(=O)o2)cc1`: the z-score in assay [1] was -0.789; in assay [2] it was -2.2 (inactive); in assay [3], 0.123 (inactive); in [5], -0.128 (inactive); in [6] it was -0.333 (inactive); in [7], -0.418 (inactive). In addition, the z-score was -0.292 (inactive) in [8] and -0.442 in assay [9]. Also, the composite z-score is -0.919 (inactive) in [4] and -0.0143 in assay [10].
As to `COCCCNC(=O)[C@]1(Cc2ccccc2CN=[N+]=[N-])N=C(c2ccc(OCCCO)cc2)O[C@@H]1c1ccccc1CN=[N+]=[N-]`, the z-score in assay [1] is -0.504; in [2] it was 0.409 (inactive); in assay [3], -2.2 (inactive); in assay [5] it was 1.29 (inactive); in assay [6] it was -0.605 (inactive); in assay [7], 0.445 (inactive). Besides, the z-score in assay [8] was 0.0972 (inactive); in assay [9], -2.03. Besides, the composite z-score is 0.502 (inactive) in assay [4] and 0.0427 in [10].
Regarding `COC(=O)C(CC#Cc1ccc2c(c1)[C@]1(C(=O)N2)[C@H](c2ccccc2OCCO)N2[C@H](c3ccccc3)[C@H](c3ccccc3)OC(=O)[C@H]2[C@@H]1C(=O)Nc1nc2ccccc2s1)C(=O)OC`, the z-score in assay [1] is -0.449; in assay [2] it was 1.4 (inactive); in [3], 0.699 (inactive); in [5], 3.7 (inactive); in [6], 2.33 (inactive); in [7], -0.0715 (inactive). In addition, the z-score in [8] was 0.172 (inactive); in assay [9], 1.05. For the same compound, the composite z-score in assay [4] was -8 (inactive); in assay [10], 0.0264.
In the case of `CC(C)N1CC=CC23O[C@@H]4C=CCOC(=O)[C@@H]4[C@H]2C(=O)N(CCCCCCO)[C@@H]3C1=O` (stereo not given in full), the z-score in assay [1] was 0.821; in assay [2], 0.562 (inactive); in [3] it was -0.581 (inactive); in assay [5], 0.165 (inactive); in [6], -0.21 (inactive); in [7], 0.412 (inactive). Further, the z-score in assay [8] was 0.24 (inactive); in assay [9], 0.704. Also, the values for the composite z-score in assay [4] and in [10] were -1.07 (inactive) and 0.0342, respectively.
Turning to `[N-]=[N+]=NCc1ccccc1[C@H]1OC(c2ccc(OCCCO)cc2)=N[C@@]1(Cc1ccccc1N=[N+]=[N-])C(=O)N1CCCCC1`, the z-score in assay [1] was -0.585; in [2], -0.707 (inactive); in [3] it was -2.42 (inactive); in assay [5] it was 0.879 (inactive); in [6], 1.66 (inactive); in assay [7], -0.457 (inactive). Further, the z-score in assay [8] is 0.495 (inactive); in assay [9], -2.94. The composite z-score is -0.062 (inactive) in [4] and -0.0062 in [10].
For `C=CC[C@]1(C(=O)NCC(O)CO)N=C(c2ccc(OCCCO)cc2)O[C@H]1c1ccccc1N=[N+]=[N-]` (stereo not given in full), the z-score in [1] is 0.662; in assay [2] it was -0.746 (inactive); in [3], -0.302 (inactive); in assay [5], 0.755 (inactive); in assay [6] it was 0.329 (inactive); in assay [7], 0.769 (inactive). Besides, the values for the z-score in [8] and in assay [9] were -0.579 (inactive) and 0.245, respectively. Further, the composite z-score is 1.13 (inactive) in assay [4] and -0.106 in [10].
Consider `CCCCC=C[C@@H](NC(=O)CCc1ccccc1)c1ccccc1`, for which the z-score is -1.61 in assay [1]; 0.927 (inactive) in assay [2]; -2.09 (inactive) in assay [3]; 1.16 (inactive) in assay [5]; 0.929 (inactive) in assay [6]; -0.0955 (inactive) in assay [7]. In addition, the values for the z-score in [8] and in assay [9] were -0.169 (inactive) and -3.6, respectively. Moreover, the composite z-score is -0.739 (inactive) in assay [4] and -0.154 in [10].
Regarding `COCCCNC(=O)[C@@]1(Cc2ccccc2)COC(c2ccc(OCCCO)cc2)=N1`, the z-score in assay [1] is 0.515; in assay [2] it was -0.0995 (inactive); in assay [3], 0.141 (inactive); in assay [5] it was -0.499 (inactive); in [6], -0.031 (inactive); in assay [7], -0.13 (inactive). Further, the z-score is 0.993 (inactive) in [8] and 1.22 in [9]. Besides, the composite z-score in assay [4] was 0.45 (inactive); in assay [10] it was -0.098.
On to `[N-]=[N+]=Nc1ccccc1C[C@]1(C(=O)NCCN2CCOCC2)N=C(c2ccc(OCCCO)cc2)O[C@H]1c1ccccc1N=[N+]=[N-]`, for which the z-score was -1.31 in [1]; -4.84 (inactive) in [2]; -1.83 (inactive) in assay [3]; -0.596 (inactive) in assay [5]; -0.505 (inactive) in [6]; -0.0345 (inactive) in assay [7]. Besides, the z-score in assay [8] is 1.31 (inactive); in assay [9], -2.13. In addition, the composite z-score was -0.695 (inactive) in assay [4] and 0.0402 in assay [10].
